# According to PubChem BioAssay (NCI):
# About 79,000 compounds went through this panel and 15% of them were active in at least one assay; those are over-represented in the sample as a whole. Calls of active or inactive are those of the source. Cut-off read from the data, not from the text of the source: active = growth inhibition above about 70%; inactive = the rest.
# Test: NCI Yeast Anticancer Drug Screen. Data for the rad50EPP+ strain (AID 151);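 note: 0% = growth of vehicle-treated control cultures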
# Settings: S. cerevisiae rad50 mutant strain, at 11.0 µM, hits give high values
# Method in brief: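 Genetically defined yeast (rad50EPP+, DNA damage repair alteration) is grown with compound, and inhibition of growth is expressed relative to vehicle-treated controls.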
row,Structure (SMILES),growth inhibition
1,Fc1ccc(Nc2ccc3ccccc3c2)cc1,-1% (inactive)
2,O=S1(=O)CCC2=CC(C(F)(F)F)=CC(C(F)(F)F)=CN21,24% (inactive)
3,O=C(Cc1ccccc1)NNc1nc(NNC(=O)c2ccncc2)nc(Nc2ccc([N+](=O)[O-])cc2)n1,11% (inactive)
4,CCCCS/C(=C(/C#N)C(N)=O)c1cc2c([nH]1)CCCC2,11% (inactive)
5,O=C(O)c1ccccc1C(=O)OC1CCc2ccccc2C1 (centres undefined),-1% (inactive)
6,CCOC(=O)/C(=C\c1cccc(C)c1)C(C)=O,60% (inactive)
7,Cc1cccc2c(Cl)c3cccc(C)c3nc12,26% (inactive)
8,N#CSCC1COc2ccccc2O1 (centres undefined),-5% (inactive)
9,Cc1ccc(S(=O)(=O)NC(=O)C2C(=O)CC3(CCCCC3)CC2=O)cc1,-18% (inactive)
